# IDE exosite FP – exo-site inhibitors of human insulin-degrading enzyme | P14735 | purified IDE, FL-6b probe fluorescence polarization; active compounds read low | z-score at 20 µM | 17,000 compounds, 6.3% hits;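 active = z-score of -3 or lower, meaning strong loss of probe binding signal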;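 note: His-tagged human IDE residues 42-1019 made in E. coli with 30 nM FL-6b probe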
# * marks the source's active call; other numbers are inactive results; ! = a repeat was not active. Many of the other results were omitted from the sample, so hits are more common in it than they were.
SMILES,IDE exosite FP
O=C(c1ccc(F)cc1)N1CC(=O)N2[C@H](CO)[C@H](c3ccc(C#CC4CCCCC4)cc3)[C@H]2C1,3.5
COc1cccc(NC(=O)N2[C@@H]3CNC[C@H]2C3c2ccc(-c3cccc(OC)c3)cc2)c1 (stereo not given in full),-7.3*!
O=C(Cc1ccccn1)N1CC(=O)N2[C@H](C1)[C@@H](c1ccc(-c3ccc(F)cc3)cc1)[C@@H]2CO,1.9
O=C(Cc1cccnc1)N1CC(=O)N2[C@H](CO)[C@H](c3ccc(-c4cccc(F)c4)cc3)[C@@H]2C1,-0.91
O=C(c1ccncc1)N1C[C@@H]2N[C@H](C1)C2c1ccc(-c2ccncc2)cc1 (stereo not given in full),3.2
CC(C)NC(=O)Nc1ccc2c(c1)C(=O)N([C@H](C)CO)C[C@@H](C)[C@H](CN(C)C(=O)C1CCCCC1)OCCCC[C@H](C)O2,1.9
CCCN(C)C[C@H]1OCCCC[C@@H](C)Oc2ccc(NC(=O)CCCN(C)C)cc2C(=O)N([C@@H](C)CO)C[C@H]1C,0.8
C[C@@H]1COCn2nncc2CC[C@H](Cc2cccc(Cl)c2)C(=O)N1,0.17
O=C(CN1CCOCC1)N1CC(=O)N2[C@H](C1)[C@H](c1ccc(-c3cccc(F)c3)cc1)[C@@H]2CO,-1.5
CCC(=O)N1CC(=O)N2[C@@H](CO)[C@H](c3ccc(C#CC4CCCCC4)cc3)[C@@H]2C1,3.6
O=C(c1ccc2c(c1)OCO2)N1CC(=O)N2[C@H](CO)[C@@H](c3ccc(C#Cc4ccccc4)cc3)[C@H]2C1,2.9
COc1ccc(S(=O)(=O)N2[C@@H]3CNC[C@H]2C3c2ccc(-c3ccccc3OC)cc2)cc1 (stereo not given in full),-3.6*!
C[C@H]1CN([C@@H](C)CO)C(=O)c2ccccc2-c2ccccc2CO[C@@H]1CN(C)Cc1cccnc1,0.82
COc1ccc2c3c(n(C)c2c1)[C@@H](CO)N(CC1CC1)CC31CN(C(=O)Nc2ccc(F)cc2F)C1,-0.88
CN(C)C(=O)c1ccc(-c2ccc([C@H]3[C@@H](CO)N4CCCCN(S(C)(=O)=O)C[C@@H]34)cc2)cc1,-1.4
COc1ccccc1C#Cc1ccc([C@H]2[C@@H](C#N)N(C(=O)C3CCCCC3)[C@H]2CO)cc1,-1.6
COCC(=O)N1CC(=O)N2[C@H](C1)[C@H](c1ccc(C#CC3CCCC3)cc1)[C@@H]2CO,0.5
CN(C)CC(=O)N1CCCCN2[C@@H](CO)[C@@H](c3ccc(-c4cncnc4)cc3)[C@@H]2C1,0.079
CC(C)NC(=O)N1CCCCN2[C@H](CO)[C@@H](c3ccc(C#CC4CC4)cc3)[C@H]2C1,-0.9
CCC(=O)N1CCCCN2[C@@H](CO)[C@@H](c3ccc(C#Cc4ccccc4F)cc3)[C@@H]2C1,-8.2*
C[C@H]1CN([C@@H](C)CO)C(=O)c2ccccc2-c2ccccc2CO[C@@H]1CN(C)C(=O)Nc1ccc(-c2ccccc2)cc1,1.1
COc1ccc(C[C@@H]2CCn3nncc3COCCCNC2=O)cc1,-0.48
CN1C(=O)c2cc(NS(C)(=O)=O)ccc2OC[C@@H]2O[C@H](CC(=O)NCc3ccccc3)CC[C@@H]21,-2.5
C[C@@H]1CN([C@@H](C)CO)C(=O)c2cc(N(C)C)ccc2O[C@@H](C)CCCCO[C@@H]1CN(C)Cc1ccc(C(=O)O)cc1,1.2
O=C(Nc1ccccc1F)N1[C@@H]2CNC[C@H]1C2c1ccc(-c2ccncc2)cc1 (stereo not given in full),1.8
SMILES,IDE exosite FP
O=C(C1CCC1)N1CC(=O)N2[C@H](CO)[C@@H](c3ccc(C#CCc4ccccc4)cc3)[C@H]2C1,2.2
CC(=O)NC[C@@H]1[C@@H](c2ccc(-c3cccnc3)cc2)[C@H](CO)N1C(=O)C1CC1,-2.6
CCS(=O)(=O)N1CC(=O)N2[C@H](C1)[C@@H](c1ccc(C#Cc3cccc(F)c3)cc1)[C@@H]2CO,-1.6
O=C(c1ccncc1)N1C[C@@H]2N[C@H](C1)C2c1ccc(/C=C/c2ccccc2)cc1 (stereo not given in full),-14*!
CCCNC(=O)N1CC(=O)N2[C@H](CO)[C@@H](c3ccc(C#CCC4CCCC4)cc3)[C@@H]2C1,0.93
CCCC#Cc1ccc([C@H]2[C@@H](CO)N3CCCCN(C(=O)NC4CCCC4)C[C@H]23)cc1,-3.2*
O=C(C1CCCCC1)N1CC(=O)N2[C@H](CO)[C@H](c3ccc(-c4cccnc4)cc3)[C@H]2C1,-4.7*
N#C[C@@H]1[C@H](c2ccc(C3=CCCCC3)cc2)[C@H](CO)N1S(=O)(=O)c1cccc(F)c1,3.4
OC[C@@H]1[C@@H](c2ccc(C#Cc3ccccc3F)cc2)[C@@H]2CN(CC3CCOCC3)CCCCN12,-0.38
COc1ccc2c3c(n(C)c2c1)[C@@H](CO)N(CC1CC1)CC31CCN(C(=O)NC2CCCC2)CC1,-0.54
COCC(=O)N1CCCCN2[C@@H](CO)[C@@H](c3ccc(-c4ccccc4)cc3)[C@@H]2C1,1.3
COc1ccc(C#Cc2ccc([C@@H]3[C@H](CO)N4CCCCN(C)C[C@@H]34)cc2)cc1,-0.084
